Compound: CC(C)c1cccc(C(C)C)c1N1C(=O)c2ccc(O)cc2C1=O
Assay: reporter fold induction vs vehicle; higher = higher reporter activity
How it was run: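 Multiplexed cellular biosensor reporter system with cis response-element and trans nuclear-receptor transcription factor reporter constructs (48 cis, 25 trans) and homogeneous detection, tested in ToxCast Phase II at 8 concentrations (0.091–200 µM). Reporter activity is given as fold induction relative to vehicle control. Replicates were averaged where present.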

Row | Target | reporter fold induction (0.091 µM) | reporter fold induction (0.274 µM) | reporter fold induction (0.823 µM) | reporter fold induction (2.469 µM) | reporter fold induction (7.407 µM) | reporter fold induction (22.22 µM) | reporter fold induction (66.67 µM) | reporter fold induction (200 µM)
1 | GRE_CIS | 0.966 | 0.951 | 1.06 | 1.05 | 0.999 | 0.996 | 1.01 | 0.888
2 | p53_CIS | 1.06 | 1.04 | 1.03 | 0.969 | 0.996 | 0.831 | 1.19 | 0.456
3 | CAR_TRANS | 1.1 | 0.946 | 0.997 | 0.985 | 0.814 | 0.835 | 0.84 | 0.343
4 | GAL4_TRANS | 1.03 | 0.907 | 0.951 | 0.908 | 0.842 | 0.905 | 0.61 | 0.53
5 | M_32_TRANS | 1.03 | 0.997 | 1.07 | 1.09 | 1.08 | 1.08 | 0.964 | 1
6 | PPARd_TRANS | 1.05 | 0.856 | 0.9 | 1.11 | 0.953 | 1.14 | 1.27 | 1.45
7 | ERRg_TRANS | 1.02 | 1.11 | 1.14 | 1.02 | 0.941 | 1.07 | 0.845 | 0.391
8 | M_06_CIS | 0.997 | 0.997 | 1.01 | 0.995 | 1.02 | 1.02 | 0.98 | 1.09
9 | NRF1_CIS | 1.01 | 0.997 | 1.04 | 1.01 | 0.978 | 0.868 | 1.02 | 1.44
10 | ERa_TRANS | 1.72 | 2.62 | 4.32 | 5.19 | 4.48 | 4.97 | 2.96 | 1.06
11 | STAT3_CIS | 1.05 | 1 | 0.995 | 0.975 | 0.977 | 1.15 | 1.02 | 0.913
12 | MRE_CIS | 1.05 | 0.983 | 1 | 0.924 | 1.22 | 1.2 | 1.8 | 3.72
13 | AP_1_CIS | 1.01 | 0.867 | 0.986 | 0.984 | 1.2 | 1.44 | 1.7 | 0.71
14 | EGR_CIS | 1.05 | 0.979 | 0.95 | 0.927 | 1.1 | 1.2 | 1.64 | 2.7
15 | M_32_CIS | 1.02 | 0.981 | 1 | 1.02 | 0.972 | 0.978 | 1.12 | 1.02
16 | AP_2_CIS | 1.04 | 1 | 1 | 1.05 | 1.01 | 0.908 | 0.965 | 0.898
17 | HIF1a_CIS | 1.04 | 1.07 | 1.03 | 1.03 | 1.07 | 1.22 | 0.927 | 1.08
18 | DR5_CIS | 0.96 | 1.09 | 1.11 | 0.929 | 1.98 | 2.11 | 1.71 | 2.04
19 | ERRa_TRANS | 1.21 | 0.853 | 1.02 | 1.39 | 1.37 | 0.823 | 0.836 | 0.339
20 | AR_TRANS | 1.06 | 0.894 | 1.13 | 1.02 | 1.02 | 1.29 | 1.01 | 1.14
21 | TCF_b_cat_CIS | 1.06 | 0.944 | 1.13 | 1.06 | 0.839 | 0.671 | 0.77 | 0.204
22 | NRF2_ARE_CIS | 1.19 | 1.1 | 0.995 | 0.886 | 1.15 | 1.48 | 2.47 | 0.886
23 | Myc_CIS | 1.01 | 1.03 | 0.99 | 0.982 | 1.09 | 1.04 | 1.05 | 2.33
24 | FXR_TRANS | 1.17 | 1.15 | 1.19 | 1.17 | 1.09 | 1.46 | 1.82 | 1.92

Row | Target | reporter fold induction (0.091 µM) | reporter fold induction (0.274 µM) | reporter fold induction (0.823 µM) | reporter fold induction (2.469 µM) | reporter fold induction (7.407 µM) | reporter fold induction (22.22 µM) | reporter fold induction (66.67 µM) | reporter fold induction (200 µM)
25 | SREBP_CIS | 1.04 | 0.954 | 1.01 | 0.996 | 1.05 | 0.976 | 1.16 | 1.49
26 | Myb_CIS | 0.995 | 0.98 | 1.02 | 0.983 | 0.998 | 0.979 | 1.03 | 1.13
27 | M_61_CIS | 0.997 | 0.997 | 1.01 | 0.995 | 1.02 | 1.02 | 0.98 | 1.09
28 | PBREM_CIS | 1.05 | 1.04 | 0.916 | 0.965 | 1.24 | 1.15 | 1.19 | 1.16
29 | RARb_TRANS | 0.778 | 0.835 | 0.897 | 0.861 | 1.51 | 1.95 | 1.29 | 0.429
30 | BRE_CIS | 0.993 | 0.878 | 1.14 | 0.967 | 0.938 | 0.934 | 3.36 | 1.05
31 | RORg_TRANS | 1.15 | 1.17 | 1.17 | 1.35 | 1.43 | 0.891 | 0.575 | 0.332
32 | LXRb_TRANS | 1.17 | 1.09 | 1 | 1.16 | 0.89 | 0.837 | 1.13 | 1.11
33 | RXRb_TRANS | 1.04 | 1.11 | 1.24 | 1.01 | 1.17 | 1.19 | 1.07 | 0.915
34 | NURR1_TRANS | 1.09 | 1.26 | 1.01 | 1.05 | 1.08 | 0.976 | 0.934 | 1.2
35 | NFI_CIS | 1.01 | 0.966 | 1.05 | 0.998 | 1.02 | 0.921 | 1.41 | 1.66
36 | HSE_CIS | 0.991 | 0.939 | 1.05 | 1.05 | 0.985 | 0.942 | 1.81 | 3.95
37 | Sox_CIS | 0.965 | 1.03 | 1.03 | 1.04 | 0.984 | 1.19 | 1.19 | 2.17
38 | TGFb_CIS | 1.08 | 0.916 | 0.91 | 0.906 | 0.939 | 1.03 | 1.23 | 0.915
39 | FoxO_CIS | 1.07 | 1.02 | 0.985 | 0.99 | 1.03 | 0.938 | 0.872 | 1.07
40 | TAL_CIS | 1.06 | 0.981 | 1.01 | 0.98 | 1.11 | 1.09 | 1 | 1.28
41 | M_19_TRANS | 1.08 | 0.97 | 1.01 | 0.967 | 0.981 | 0.997 | 1.01 | 1.02
42 | CMV_CIS | 0.996 | 0.94 | 1 | 0.92 | 1.02 | 1.41 | 1.73 | 1.11
43 | NF_kB_CIS | 1.08 | 0.96 | 0.971 | 0.979 | 0.968 | 1.08 | 1.39 | 1.06
44 | M_06_TRANS | 0.964 | 1.01 | 0.995 | 1.01 | 1.01 | 1 | 0.996 | 0.992
45 | DR4_LXR_CIS | 1.02 | 0.906 | 1 | 1.02 | 0.88 | 0.462 | 0.424 | 0.478
46 | Pax6_CIS | 1 | 1.01 | 1.02 | 1.1 | 0.964 | 1.1 | 1.49 | 2.44
47 | C_EBP_CIS | 1.02 | 0.969 | 1.04 | 1.04 | 1.12 | 0.945 | 1.31 | 1.32

— the supplement of paper PMC3616981
